Structures are written as SMILES. About 83,000 compounds went through this panel and 20% of them were active in at least one assay; those are over-represented in the sample as a whole.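 A percent growth of 40 corresponds to 60% growth inhibition; 0 means no net growth; -100 means all cells died. Active threshold: below 10.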 Unmarked numbers belong to inactive results. Active and inactive are the calls of the source.

From PubChem BioAssay (NCI) come the findings set out here.

This test relates to TK-10 renal. The test is described as follows: NCI-60 one-dose screen, 48 h (100 = growth as untreated, 0 = no growth, -100 = all killed). The note with it: 10 µM unless noted.
As to `Nc1nc(-c2cc3c(cc2Cl)NC(=O)/C3=C/c2ccc(Cl)cc2)cs1`, the growth was 82.3%.
Consider `Cc1cccc(Cc2cnc(NC(=O)CCc3ccc(C)o3)s2)c1`, for which the growth is 63.6%.
Under `CC(Cl)(CCl)CS(=O)(=O)c1ccc(Cl)cc1` (stereo not drawn) stands 93.2%; under `COc1ccc(Cl)cc1NC(=O)c1cc2c([nH]1)-c1nc(NC(=O)C(C)(C)C)sc1CC2`, 66.6%.
Under `CC(C)(c1ccc(OCC(O)CNCc2ccco2)cc1)c1ccc(OCC(O)CNCc2ccco2)cc1` (stereo not drawn) stands 93.1%.
Under `O=C1CCC(c2c(O)cc(O)c3c(=O)c(O)c(-c4ccc(O)c(O)c4)oc23)N1` (stereo not drawn) stands 92.7%; under `COc1ccc(Cn2cc3c(c2-c2cc(OC)c(OC)c(OC)c2)CCc2c(CO)noc2-3)cc1`, 74.5%.
In the case of `CC(=O)Cc1cccnc1`, the growth was 95.5%.
For `CC(/C=C/C=C(\C)[C@H](O)[C@H](C)C(=O)O[C@H]1C[C@H](C)C=C2C=C[C@@]3(C)O[C@@H](O)CC(=O)[C@]3(C)[C@H]21)=C\C=C\C(=O)O`, the growth is 15.5%.
As for `Nc1nc(-c2cc3c(cc2Cl)NC(=O)/C3=C/c2ccccc2)cs1`, the growth is 100%.
Turning to `C=CC(=O)NC(=O)Nc1ccccc1Cl`, the growth is 45.2%.
On to `CCOC(=O)c1noc2c1CCc1c-2cn(Cc2ccc(OC)cc2)c1-c1cc(OC)c(OC)c(OC)c1`, for which the growth is 68.8%.
Consider `C=C1C(=O)O[C@H]2[C@H]1CC/C(COC(=O)OC/C1=C/CC[C@@]3(C)O[C@H]3[C@H]3OC(=O)[C@@H](CN(C)C)[C@@H]3CC1)=C\CC[C@@]1(C)O[C@@H]21`, for which the growth is -42.7% (active).
In the case of `CC1CCC(C(C)C)C(NN)C1` (stereo not drawn) it was 96.5%; in that of `Cc1cc(SCc2ccc(Cl)cc2Cl)nc(SCc2ccc(Cl)cc2Cl)n1`, 94.9%; in that of `CCCC(C)(C)COC(=O)c1cccc(N)c1`, 84.5%.
Turning to `O=C1C(Cl)=C(Nc2cccc3cc4ccccc4nc23)C(=O)c2ccccc21`, the growth is 54.5%.
In the case of `CN(C)CCCOc1c(Br)cc(/C=C/C(=O)N(C)CCc2cc(Br)c(OCCCN(C)C)c(Br)c2)cc1Br` it was 106%.
For the compound `Nc1nccc(=S)[nH]1`, the growth was 95.6%.
In the case of `C=C1C(=O)O[C@H]2[C@H]1CC/C(COC(=O)CCCC(=O)OC/C1=C/CC[C@@]3(C)O[C@H]3[C@H]3OC(=O)C(=C)[C@@H]3CC1)=C\CC[C@@]1(C)O[C@@H]21` it was 7.23% (active); in that of `O=C(NNC(=O)c1ccc([N+](=O)[O-])cc1)c1ccc([N+](=O)[O-])cc1`, 96.1%; in that of `COc1cc(C(=O)NNC(=O)c2ccccc2C(=O)O)cc(OC)c1OC`, 72%.
Under `O=S(c1ccccc1)c1ccc2nnnn2n1` (stereo not drawn) stands 99%; under `Cc1ncc(CO)c(C(=O)O)c1O`, 81.2%.
Take `CCOC(=O)c1noc2c1CCc1cn(Cc3cc(OC)cc(OC)c3)cc1-2`: the growth was 81.7%.
Under `CCCCCC/C=N/Nc1ccc([N+](=O)[O-])cn1` stands 94.8%; under `CC[C@@]1(O)C(=O)OCc2c1cc1n(c2=O)Cc2c-1nc1ccccc1c2/C=N/OC(C)(C)C`, 1.26% (active).
Regarding `CC(=O)Oc1ccc(C(OC(C)=O)OC(C)=O)cc1`, the growth is 98.8%.
In the case of `C=C1C(=O)O[C@H]2[C@H]1CC/C(COC(=O)n1ccnc1C)=C\CC[C@@]1(C)O[C@@H]21`, the growth is 94.3%.
In the case of `C=C1C(=O)O[C@H]2[C@H]1CC/C(C(=O)NCCOCCOCC(=O)Nc1ccc(OC)c(C(N)=O)c1O)=C\CC[C@@]1(C)O[C@@H]21` it was 76.1%; in that of `Cc1cc(C)c(O)c(C(=O)CC(Br)C(=O)O)c1` (stereo not drawn), 107%; in that of `COc1ccc(-c2ccc(NC(=O)Nc3cccc(C(F)(F)F)c3)c(C)n2)cc1`, 76.7%.
In the case of `COc1ccc(Cn2cc(COc3ccc4c5ccnc(C)c5n(CCCc5ccccc5)c4c3)nn2)cc1` it was 103%; in that of `O=S(=O)(O)c1ccc(F)cc1`, 90.2%.
In the case of `Cc1nccc2c3ccc(OCc4cn(Cc5ccc(Br)cc5)nn4)cc3n(CCCc3ccccc3)c12` it was 101%.
Consider `Cl[C@@H]1CCO[C@H](c2cc3ccccc3c3ccccc23)C1`, for which the growth was 92.8%.
In the case of `Nc1ncnc2c1c(C(F)(F)F)cn2[C@@H]1O[C@H](CO)[C@@H](O)[C@H]1O` it was 4.15% (active); in that of `C#C[C@@]1(O)[C@@H](CO)O[C@@H](n2cc(Br)c3c(Cl)ccnc32)[C@@H]1O`, 63.3%.
